Data on 7 molecules can be found in PubChem BioAssay (EPA / NIEHS).

Active and inactive are the calls of the source. Rule for the calls: active = hit-call score of the fitted dose curve at least 0.9, where 1 is the maximum; inactive = score below 0.9.

Usually AC50 stands for the midpoint of the concentration-response curve, whichever way the signal moves.

Assay [1] in a line: APR_HepG2_CellLoss_72hr: Apredica 72-hour HepG2 Assay for Cell Loss (AID 2282915). The following applies: high-content imaging. Summed up: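 Cell number comes from Hoechst 33342-labelled nuclei, imaged at 20x after 3.7% formaldehyde fixation. Dosing was 0.39–200 uM, ten concentrations in duplicate, 0.5% DMSO final, for 72 h. Bidirectional fit relative to DMSO baseline.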
Assay [2] in a line: APR_HepG2_P-H2AX_72hr: Apredica 72-hour HepG2 Assay for H2AX Phosphorylation (AID 2282916).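 Note: phospho-histone H2A.x immunostain intensity per cell marking DNA damage.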 Conditions: imaging, actives raise or lower the signal. Summed up: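 Phospho-histone H2A.x immunofluorescence, multiplexed with Hoechst and c-Jun, quantified by high-content imaging. Compounds applied to HepG2 for 72 h across ten concentrations (0.39–200 uM, 0.5% DMSO), in duplicate; DMSO baseline.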

A short description of assay [3]: APR_HepG2_MitoMembPot_72hr: Apredica 72-hour HepG2 Assay for Mitochondrial Membrane Potential (AID 2282917). The following applies: imaging, actives raise or lower the signal. Summed up:
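Membrane potential read by MitoTracker Red CMXRos (250 nM, 30 min, pre-fixation) fluorescence imaging of HepG2 after 72 hr exposure. Ten concentrations, 0.39–200 uM, duplicate wells, 0.5% DMSO; fitted in both directions against DMSO baseline.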

The nature of assay [4]: APR_HepG2_MitoticArrest_72hr: Apredica 72-hour HepG2 Assay for Mitotic Arrest (AID 2282918). Conditions: high-content imaging, actives raise or lower the signal. Summed up:
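Mitotic arrest in HepG2 is scored from phospho-histone H3 staining after 72 hr dosing across 0.39–200 uM, with DMSO at 0.5% v/v. Nuclei are identified by Hoechst 33342 and fluorescence intensity is quantified per cell.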

The nature of assay [5]: APR_HepG2_MicrotubuleCSK_72hr: Apredica 72-hour HepG2 Assay for Microtubule CSK Stabilty (AID 2282919). The following applies: HepG2 microtubule cytoskeleton, high-content imaging, actives raise or lower the signal. Summed up: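 High-content imaging of alpha-tubulin staining in fixed HepG2 cells after 72 hr treatment with ten concentrations from 0.39 to 200 uM (0.5% DMSO). Fitting was bidirectional against DMSO; taxol served as positive control.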

The nature of assay [6]: APR_HepG2_P-H2AX_24hr: Apredica 24-hour HepG2 Assay for H2AX Phosphorylation (AID 2282920). The following applies: high-content imaging, actives raise or lower the signal. Summed up:
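Signal comes from a FITC-labeled secondary detecting phospho-histone H2A.x in fixed HepG2 cells, quantified by automated imaging at 20x. Dosing ran 24 hr across 0.39–200 uM with 0.5% v/v DMSO.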

Assay [7] in a line: APR_HepG2_StressKinase_72hr: Apredica 72-hour HepG2 Assay for Stress Kinase (AID 2282921). Conditions: HepG2 stress kinase (phospho-c-Jun) imaging, actives raise or lower the signal. Summed up:
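Stress kinase signal is phospho-c-Jun immunofluorescence (1:500 primary, Cy3 secondary) in fixed, permeabilized human HepG2 cells imaged at 20x. Exposure lasted 72 hr over ten concentrations from 0.39 to 200 uM, 0.5% DMSO, in duplicate. Bidirectional fit versus DMSO.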

Assay [8] can be described thus: APR_HepG2_StressKinase_24hr: Apredica 24-hour HepG2 Assay for Stress Kinase (AID 2282922). Conditions: HepG2 stress kinase (phospho-c-Jun) imaging, actives raise or lower the signal. Summed up:
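High-content imaging of phospho-c-Jun immunofluorescence in fixed, permeabilized HepG2 cells after 24 h dosing. Ten concentrations, 0.39 to 200 uM, run in duplicate at 0.5% v/v DMSO; gain or loss of signal versus DMSO.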

The nature of assay [9]: APR_HepG2_MitoMass_72hr: Apredica 72-hour HepG2 Assay for Mitochondrial Mass (AID 2282924).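 Note: MitoTracker Red CMXRos stain intensity per cell imaged as mitochondrial mass.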 The following applies: high-content imaging, actives raise or lower the signal. Summed up: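 Readout is imaged MitoTracker Red (250 nM, 30 min, pre-fixation) signal, fitted bidirectionally against DMSO baseline. Human HepG2 liver cells received compound 0.39–200 uM in duplicate for 72 hr, final DMSO 0.5%.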

A short description of assay [10]: APR_HepG2_NuclearSize_72hr: Apredica 72-hour HepG2 Assay for Nuclear Size (AID 2282925). The following applies: high-content imaging, actives raise or lower the signal. Summed up: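 Nuclear size was read by high-content imaging of Hoechst 33342 stain after formaldehyde fixation. Compounds ran 72 h on HepG2 at 0.39 to 200 uM, with final DMSO 0.5% v/v. Curves fitted both directions relative to DMSO control.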

A short description of assay [11]: ATG_CRE_CIS: Attagene CIS-FACTORIAL HepG2 Assay for human cAMP Responsive Element (CRE) binding protein 3 (AID 2282926). The following applies: HepG2 CRE cis-reporter, Attagene multiplexed mRNA; actives raise or lower the signal. Summed up: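 Cells carrying cis-regulated reporter constructs respond through their own endogenous factors. After 24 h treatment, RNA is reverse-transcribed, amplified, labelled and sized by capillary electrophoresis; up- and down-regulation are both scored against vehicle.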

Assay [12] deals with CCAAT/enhancer-binding protein beta (Homo sapiens) (UniProt P17676). Kind of assay: ATG_C_EBP_CIS: Attagene CIS-FACTORIAL HepG2 Assay for human CCAAT/Enhancer Binding Protein (C/EBP) beta (AID 2282927). The following applies: HepG2 Attagene cis-factorial transcription factor reporter; actives raise or lower the signal. Summed up:
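Changes in reporter mRNA, rather than exogenous chimeric receptor activity, reflect native C/EBP signalling in transfected HepG2 cells dosed for 24 h; transcripts are detected by RT-PCR and capillary electrophoresis.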

A short description of assay [13]: ATG_DR4_LXR_CIS: Attagene CIS-FACTORIAL HepG2 Assay for human Liver X Receptor (LXR), DR4 submotif (AID 2282929). The following applies: HepG2 Attagene DR4 cis-reporter, mRNA transcription; actives raise or lower the signal. Summed up:
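Cells were transfected with multiple reporter transcription units, exposed to chemicals for 24 hours, then lysed for RNA. Reporter mRNA induction was measured by RT-PCR with capillary electrophoresis detection and fitted in both directions relative to DMSO.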

The target in assay [14] is Aryl hydrocarbon receptor (Homo sapiens) (UniProt P35869). The assay can be described thus: ATG_Ahr_CIS: Attagene CIS-FACTORIAL HepG2 Assay for human Aryl Hydrocarbon Receptor (Ahr) (AID 2282930). The following applies: HepG2 AhR cis-factorial reporter transcription; actives raise or lower the signal. Summed up:
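HepG2, transient MRTU (cis) transfection, 24 h exposure. RNA → cDNA → PCR → 6-FAM primer extension → HpaI 2 h 37 C → CE. Fit: bidirectional, DMSO baseline.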

Assay [15] can be described thus: ATG_AP_1_CIS: Attagene CIS-FACTORIAL HepG2 Assay for human Activator Protein 1 (AP-1) (AID 2282931). Conditions: HepG2 Attagene cis-factorial AP-1 reporter mRNA; actives raise or lower the signal. Summed up: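 Endogenous transcription-factor activity in human HepG2 liver cells is read through a cis-promoter reporter transcript, sampled 24 h after dosing. Detection uses RT-PCR with capillary electrophoresis; values come from bidirectional fitting relative to DMSO.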

Assay [16] can be described thus: ATG_AP_2_CIS: Attagene CIS-FACTORIAL HepG2 Assay for human Activator Protein 2 (AP-2) (AID 2282932). The following applies: HepG2 AP-2 cis-reporter, Attagene transcription factor profiling; actives raise or lower the signal. Summed up: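 Endogenous transcription factor activity is reported through transfected multiplex reporter constructs in HepG2, after 24 h of compound exposure. Transcripts were quantified by RT-PCR and capillary electrophoresis of fluorescent fragments. Bidirectional fit against DMSO.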

The target in assay [17] is Retinoic acid receptor alpha (Homo sapiens) (UniProt P10276). Kind of assay: ATG_DR5_RAR_CIS: Attagene CIS-FACTORIAL HepG2 Assay for human Retinoic Acid Receptor Alpha (RARE), DR5 submotif (AID 2282934). The following applies: HepG2 Attagene cis-factorial RARE DR5 reporter, mRNA; actives raise or lower the signal. Summed up: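 HepG2, transient cis-reporter transfection, 24 h exposure. mRNA readout: RT-PCR, FAM label, HpaI cut, capillary electrophoresis. DMSO baseline, gain/loss fitting.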

Assay [18] can be described thus: ATG_CMV_CIS: Attagene CIS-FACTORIAL HepG2 Assay for human CMV (Internal Marker) (AID 2282928).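 Note: endpoint acts as a background internal control marker rather than a target.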 Conditions: HepG2 CMV promoter reporter, transcription factor profiling; actives raise or lower the signal. Summed up:
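Fluorescence intensity of RT-PCR-derived reporter fragments, resolved by capillary electrophoresis, gives the signal. HepG2 liver cells bearing transfected cis-element reporters were treated 24 h; activity in either direction was fit relative to DMSO-treated controls.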

Assay [19] in a line: APR_HepG2_p53Act_72hr: Apredica 72-hour HepG2 Assay for p53 Activation (AID 2282923).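 Note: average cellular p53 protein immunofluorescence intensity in HepG2 cells.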 Conditions: high-content imaging, actives raise or lower the signal. Summed up: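 After 72 h with compound (ten points, 0.39 to 200 uM, final DMSO 0.5% v/v), fixed HepG2 cells were labelled with sheep anti-p53 and Hoechst 33342 and imaged; gain or loss versus DMSO scored.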
A short description of assay [20]: ATG_BRE_CIS: Attagene CIS-FACTORIAL HepG2 Assay for human Bone Morphogenetic Protein (BMP) Response Element (BRE) (AID 2282933). Conditions: HepG2 BMP response element reporter, Attagene transcription factor profiling; actives raise or lower the signal. Summed up:
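After a 24 h chemical treatment, transiently transfected HepG2 cells were lysed for RNA; reporter transcripts were quantified by fluorescent RT-PCR and capillary electrophoresis, normalised to DMSO.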

Aryl hydrocarbon receptor (Homo sapiens), sequence (P35869 whole entry, looked up): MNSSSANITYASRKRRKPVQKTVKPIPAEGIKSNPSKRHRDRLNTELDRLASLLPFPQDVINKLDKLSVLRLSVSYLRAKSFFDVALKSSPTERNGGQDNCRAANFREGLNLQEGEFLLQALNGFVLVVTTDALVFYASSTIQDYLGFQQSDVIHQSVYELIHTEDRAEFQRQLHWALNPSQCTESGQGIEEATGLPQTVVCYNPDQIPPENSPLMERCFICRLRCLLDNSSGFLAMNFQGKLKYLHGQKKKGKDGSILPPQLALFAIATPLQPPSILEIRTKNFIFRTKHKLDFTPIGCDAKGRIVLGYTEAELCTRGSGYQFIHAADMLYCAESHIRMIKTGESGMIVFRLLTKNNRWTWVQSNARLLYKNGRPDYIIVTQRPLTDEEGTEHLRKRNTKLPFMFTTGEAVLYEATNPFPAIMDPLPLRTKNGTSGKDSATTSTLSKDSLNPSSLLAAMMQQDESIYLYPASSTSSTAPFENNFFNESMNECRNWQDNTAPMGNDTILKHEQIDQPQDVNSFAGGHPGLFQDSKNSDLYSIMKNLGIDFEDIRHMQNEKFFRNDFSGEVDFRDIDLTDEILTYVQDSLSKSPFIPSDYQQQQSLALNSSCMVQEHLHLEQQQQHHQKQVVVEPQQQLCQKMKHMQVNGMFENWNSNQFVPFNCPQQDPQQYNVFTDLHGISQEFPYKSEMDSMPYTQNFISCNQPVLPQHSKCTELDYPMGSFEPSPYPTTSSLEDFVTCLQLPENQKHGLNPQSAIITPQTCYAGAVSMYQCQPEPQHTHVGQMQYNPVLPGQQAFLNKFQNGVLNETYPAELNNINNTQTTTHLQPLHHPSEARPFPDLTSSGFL
Retinoic acid receptor alpha (Homo sapiens), sequence (P10276 whole entry, looked up): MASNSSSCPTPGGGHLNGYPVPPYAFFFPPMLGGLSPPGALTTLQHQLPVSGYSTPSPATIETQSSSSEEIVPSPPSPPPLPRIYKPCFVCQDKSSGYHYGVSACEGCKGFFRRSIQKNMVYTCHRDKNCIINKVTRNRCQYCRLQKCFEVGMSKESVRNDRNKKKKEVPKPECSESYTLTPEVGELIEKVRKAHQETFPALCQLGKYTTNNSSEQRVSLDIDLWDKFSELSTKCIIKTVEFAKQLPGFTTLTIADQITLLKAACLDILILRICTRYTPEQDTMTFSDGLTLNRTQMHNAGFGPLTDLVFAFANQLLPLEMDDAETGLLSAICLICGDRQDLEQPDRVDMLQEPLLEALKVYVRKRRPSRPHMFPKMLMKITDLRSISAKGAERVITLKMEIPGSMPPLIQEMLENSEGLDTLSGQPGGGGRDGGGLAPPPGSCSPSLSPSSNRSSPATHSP
CCAAT/enhancer-binding protein beta (Homo sapiens), sequence (P17676 whole entry, looked up): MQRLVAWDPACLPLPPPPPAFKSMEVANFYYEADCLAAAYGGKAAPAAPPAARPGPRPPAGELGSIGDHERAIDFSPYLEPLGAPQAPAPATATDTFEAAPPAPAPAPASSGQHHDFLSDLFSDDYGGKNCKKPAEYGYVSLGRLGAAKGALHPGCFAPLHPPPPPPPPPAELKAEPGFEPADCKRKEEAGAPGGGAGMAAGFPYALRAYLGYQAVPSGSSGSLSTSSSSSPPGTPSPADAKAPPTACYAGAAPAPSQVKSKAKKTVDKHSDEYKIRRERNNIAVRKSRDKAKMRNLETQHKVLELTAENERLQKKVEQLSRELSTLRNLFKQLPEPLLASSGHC

Turning to `NC(=O)N1c2ccccc2C=Cc2ccccc21`, the call in [1], in assay [2], in assay [3], in [4], in assay [5] and in assay [6] was inactive. Further, the call in [7], in assay [8], in [9], in assay [10], in assay [11] and in assay [12] was inactive. Further, the molecule was classed as inactive in [13], in assay [14], in assay [15], in assay [16] and in assay [17].
As for `CC(C)CCCCCCOC(=O)C1CCCCC1C(=O)OCCCCCCC(C)C` (stereo not given), the call in assay [1], in assay [2], in assay [3], in assay [4], in assay [5] and in assay [6] was inactive. Besides, the molecule was called inactive in assay [7], in [8], in [9], in [10], in [11] and in assay [12]. The outcome in assay [18], in assay [13], in assay [15], in [16] and in [17] was inactive. The AC50 in assay [14] was 84.8 µM (active).
As for `CCCCCCCCCCCCCCO`, the AC50 is 106 µM (active) in assay [1]; 98.6 µM (active) in [2]; 90.9 µM (active) in assay [4]; 114 µM (active) in assay [5]; 101 µM (active) in assay [6]; 104 µM (active) in assay [19]. Besides, the AC50 in [12] was 74.3 µM (active); in assay [13], 78 µM (active); in assay [14], 114 µM (active); in assay [16], 166 µM (active). Moreover, the molecule was classed as inactive in assay [3], in [7], in assay [8], in assay [9], in assay [10] and in [11]. Besides, the molecule was classed as inactive in assay [15].
Turning to `CCOc1ccc2[nH]cc(C(=O)NCc3ccccc3)c(=O)c2n1`, the AC50 is 106 µM (active) in [1], 105 µM (active) in assay [2], 109 µM (active) in assay [4] and 4.77 µM (active) in assay [14]. Moreover, the result in assay [3], in assay [5], in [6], in assay [7], in [8] and in [9] was inactive. Besides, the molecule was classed as inactive in assay [10], in assay [11], in assay [12], in [18], in [13] and in assay [15]. Besides, the result in assay [16], in [20] and in [17] was inactive.
Consider `CCOC(N)=O`, for which the outcome in assay [1], in [2], in assay [3], in assay [4], in assay [5] and in assay [6] was inactive. The call in assay [7], in assay [8], in [19], in assay [9], in [10] and in assay [11] was inactive. Further, the result in assay [12], in [13], in assay [15] and in assay [16] was inactive.
In the case of `OCC(CO)(CO)CO`, the result in assay [1], in assay [2], in [3], in assay [4], in assay [5] and in [6] was inactive. Moreover, the result in [7], in assay [8], in [9], in assay [10], in [11] and in assay [12] was inactive. In addition, the call in [18], in assay [13], in assay [14], in [15], in [16] and in assay [20] was inactive. Moreover, in assay [17], the molecule was classed as inactive.
`O=C(O)c1cccc(C[C@@H]2COc3ccc(OCc4nc5cc(F)ccc5s4)cc3[C@@H]2O)c1`: the AC50 was 63.7 µM (active) in assay [1]; 97.3 µM (active) in assay [2]; 102 µM (active) in [4]; 105 µM (active) in assay [6]; 66.3 µM (active) in assay [7]; 110 µM (active) in [8]. Moreover, the AC50 in assay [19] was 73.1 µM (active); in assay [9], 178 µM (active); in assay [13] it was 100 µM (active); in assay [15], 158 µM (active); in assay [16] it was 167 µM (active). In addition, the call in assay [3], in [5], in assay [10], in [11], in assay [12] and in [18] was inactive. Further, the call in assay [14] and in assay [20] was inactive.
